About 79,000 compounds went through this panel and 15% of them were active in at least one assay; those are over-represented in the sample as a whole. Rule as the data show it: active = growth inhibition above about 70%; inactive = the rest.
What was measured:
[1] = NCI Yeast Anticancer Drug Screen. Data for the rad50 strain (AID 155);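 also: 0% = growth of vehicle-only cultures of the same strain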; conditions: S. cerevisiae rad50 strain growth inhibition; at 50.0 µM; hits give high values
In short: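 Vehicle-treated cultures provide the reference for the growth inhibition reported for compound-exposed, repair-deficient yeast.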

[2] = NCI Yeast Anticancer Drug Screen. Data for the mec2-1 strain (AID 157); conditions: S. cerevisiae mec2-1 strain, at 50.0 µM, hits give high values
In short: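 Strain: mec2-1 (DNA repair/cell cycle alteration). Compound exposure, then growth measured; inhibition expressed relative to vehicle.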

[3] = NCI Yeast Anticancer Drug Screen. Data for the sgs1 mgt1 strain (AID 161);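 also: 0% = growth of cultures given vehicle only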; conditions: S. cerevisiae sgs1 mgt1 strain, at 50.0 µM, hits give high values
In short: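 Test agents were incubated with a DNA-repair-mutant yeast strain. Growth was then read and compared against vehicle-treated controls.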

[4] = NCI Yeast Anticancer Drug Screen. Data for the cln2 rad14 strain (AID 165);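 also: 0% = growth equal to vehicle treated cultures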; conditions: S. cerevisiae cln2 rad14 strain, at 50.0 µM, hits give high values
In short: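 Compounds are applied to the cln2 rad14 yeast strain, and growth is then compared with that of vehicle-treated cultures to give inhibition.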

[5] = NCI Yeast Anticancer Drug Screen. Data for the bub3 strain (AID 167); conditions: S. cerevisiae bub3 mutant strain, at 50.0 µM, hits give high values
In short: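 Mutant yeast screening strain plus compound; vehicle-treated cultures serve as the 0% inhibition reference.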

[6] = NCI Yeast Anticancer Drug Screen. Data for the mlh1 rad18 strain (AID 175); conditions: S. cerevisiae mlh1 rad18 strain growth inhibition; at 50.0 µM; hits give high values
In short: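 Read-out is yeast growth inhibition, calculated against vehicle-only controls. The compound was applied to a strain engineered with DNA damage repair alterations.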

Measured: growth inhibition

NC(=O)CN(CC(N)=O)C(N)=O
inactive: [1] -14.6% | [2] -18% | [3] -20.2% | [4] 5.15% | [5] -10.3% | [6] -23.6%

CCN(/C=C/C=C(C#N)C#N)CC
inactive: [1] 6.05% | [2] -5.3% | [3] -9.05% | [4] -15.8% | [5] 6.35% | [6] -12.7%

C/C(=N\NC(=O)CCCCC(=O)N/N=C(\C)c1ccc(C)cc1)c1ccc(C)cc1
inactive: [1] -3.65% | [2] -11.3% | [3] 10.4% | [4] -45.7% | [5] -1.9% | [6] -2.7%

Cc1cc(=O)[nH]c(N/N=C2/CCCCC2C)n1 (stereo unspecified)
inactive: [1] -29.4% | [2] -25% | [3] -7.05% | [4] -0.6% | [5] -24.3% | [6] -21.8%

CCOC(=O)Cc1cc(=O)oc2cc(O)ccc12
inactive: [1] -22.9% | [2] 2.3% | [3] 4.1% | [4] 22.7% | [5] -1.8% | [6] -1.1%

CC(C)(C)OC(=O)NCC(O)CNC(=O)OC(C)(C)C
inactive: [1] -1.25% | [2] -6.6% | [3] -45.8% | [4] -26% | [5] -22.9% | [6] -24.6%

CCOC(=O)C(NC(=O)CC)(Nc1ccccc1OC)C(F)(F)F (stereo unspecified)
inactive: [1] -40.9% | [2] -28.6% | [3] -28.6% | [4] -17.3% | [5] -25.2% | [6] -31.5%

COC(=O)Cc1ccccc1-n1nccc1S(C)=O (stereo unspecified)
inactive: [1] 10.2% | [2] -5.05% | [3] 14.3% | [4] -7.65% | [5] 8.6% | [6] 7.45%

COC(=O)CCC1CCC(CC2CCC(CCC(=O)OC)CC2)CC1 (stereo unspecified)
inactive: [1] -20.1% | [2] -6.95% | [3] -6.65% | [4] -26% | [5] -9.7% | [6] -4.25%

O=C(O)C(NCCNC(C(=O)O)c1ccccc1)c1ccccc1 (stereo unspecified)
inactive: [1] 24.2% | [2] 6.7% | [3] 19% | [4] 38.6% | [5] 15.2% | [6] 3.4%

CN(C)CC1CCc2ccccc2C1=O (stereo unspecified)
inactive: [1] -16.1% | [2] -37.2% | [3] -46.8% | [4] -2.05% | [5] -52.1% | [6] -48.1%

N#C/C(N)=C(/C#N)N=Cc1ccccc1
inactive: [1] 15.9% | [2] 21.3% | [3] 8.4% | [4] -64.4% | [5] 7.2% | [6] 18.9%

CNc1cccc2c1C(C)C[C@]1(C)C(=O)Nc3ccccc3[C@H]21 (stereo partly specified)
inactive: [1] -36.5% | [2] -19.7% | [3] -22.6% | [4] -31.1% | [5] -35.8% | [6] -80.3%

N#CC(=C1c2ccccc2-c2ccccc21)c1ccccc1
inactive: [1] -14.2% | [2] 7.1% | [3] -2.35% | [4] -2.65% | [5] 2.75% | [6] -20.5%

NNC(=O)c1oc2ccccc2c1CN(CCO)CCO
inactive: [1] 3.75% | [2] -2.4% | [3] 3.45% | [4] -2.45% | [5] -1.15% | [6] -5.1%

CN1CCN(C(=S)N(C(=O)c2ccco2)c2ccccc2)CC1
inactive: [1] -57.8% | [2] -44.3% | [3] -22.6% | [4] -2.4% | [5] -0.1% | [6] -37.9%

CCC(C)NC(=O)Nc1ccccc1 (stereo unspecified)
inactive: [1] 13.3% | [2] 8.95% | [3] -0.65% | [4] 3.9% | [5] -2.45% | [6] 6.35%

CCCCOC(=O)C12CCCCC1O2 (stereo unspecified)
inactive: [1] -29.1% | [2] -29.9% | [3] -12.8% | [4] 2.55% | [5] -29.1% | [6] -0.55%

COc1ccc(-c2nc3ccccc3[nH]2)cc1
inactive: [1] 16.4% | [2] -2.7% | [3] 1.7% | [4] -4% | [5] -21.5% | [6] -3.1%

CCC(=O)C1(CCCN(C)C)c2ccccc2Sc2ccccc21
inactive: [1] -14.3% | [2] 2.45% | [3] -8.6% | [4] -38.1% | [5] -2.35% | [6] 4.6%

c1ccc(CCN(c2ccccc2)c2ccccc2)cc1
inactive: [1] 21.1% | [2] -2.4% | [3] -11.2% | [4] 9.8% | [5] 7.55% | [6] 1.2%

— PubChem BioAssay (NCI)
